Assay results reported in PubChem BioAssay (Tox21).
Inconclusive results are not listed. The source made the active and inactive calls. Unless noted, calls come from the whole dose curve; as a rule, active = well fitted curve in the direction sought with a large enough effect in the repeat runs; inconclusive = weak or mixed curves; inactive = no such curve, though single readings can be large; an effect the other way counts as inactive or inconclusive.

How the values were obtained:
[1] = qHTS assay to identify small molecule agonists of the hypoxia (HIF-1) signaling pathway - cell viability counter screen (AID 1224844; calls by dose curve; note: nearly all actives have a fitted effect of over 50% in size; note: potency is the fitted concentration of half-maximal effect)
How it was run: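 Tox21 10K compounds were added to HRE-bla ME-180 cells (0.5% dialyzed FBS) and incubated 17 hrs at 37C; ATP-based CellTiter-Glo luminescence then reported cell viability in the same wells.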

[2] = qHTS assay to identify small molecule agonists of H2AX (AID 1224845; active = well fitted activation curve with a large enough effect in the signal ratio in the repeat runs, not every such curve was filed as active; the % refers to the signal ratio)
How it was run: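 Wild-type CHO-K1 cells plated overnight, then exposed 3 hr at 37C to compounds at 15 concentrations (0.76% DMSO). Lysed, then HTRF anti-pH2AX(S139)-cryptate/anti-H2AX-d2 detection after 24 hr at room temperature; emissions 665 and 620 nm.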

[3] = qHTS assay to identify small molecule agonists of the hypoxia (HIF-1) signaling pathway (AID 1224846; active = well fitted activation curve with a large enough effect in the signal ratio in the repeat runs, not every such curve was filed as active; the % refers to the signal ratio)
How it was run: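 Steps: seed ME-180 HRE-bla cells (2,000/well, 0.5% dialyzed FBS); incubate 5 hrs at 37C; pin-transfer compounds or DMSO; incubate 17 hrs; add LiveBLAzer B/G substrate CCF4-AM; measure reporter activation by FRET.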

[4] = qHTS assay to identify small molecule agonists of H2AX - cell viability counter screen (AID 1224847; calls by dose curve; note: nearly all actives have a fitted effect of over 30% in size; note: potency is the fitted concentration of half-maximal effect; for activity change, negative = cytotoxicity: top concentration of the series differs between compounds)
How it was run: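 Quantitative HTS viability measurement: CHO-K1 wild-type cells in serum (10% FBS) medium, short 3 hr drug exposure at 37C with 0.76% DMSO, CellTiter-Glo luminescent detection.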

[5] = qHTS assay to identify small molecule antagonists of the estrogen related receptor (ERR) signaling pathway from Tox21 library (AID 1224848); note: nearly all actives have a fitted effect of over 50% in size; note: potency is the fitted concentration of half-maximal effect
How it was run: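 Screening used an ERR reporter line supplied by NTP, exposed for 18 h at 37 C to library compounds delivered in DMSO. Signal was luciferase luminescence developed with ONE-Glo at room temperature for 30 min.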

[6] = qHTS assay to identify small molecule agonists of the estrogen related receptor (ERR) signaling pathway from Tox21 library (AID 1224849; calls by dose curve; note: nearly all actives have a fitted effect of over 15% in size); conditions: ERR reporter cell line, ONE-Glo luciferase, 18 h; at 92.4 µM (top of the series) unless noted
How it was run: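 Agonist signal is luciferase luminescence from an ERR reporter cell line treated 18 h at 37 C with DMSO-dissolved compounds, read 30 min after ONE-Glo addition at room temperature.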

[7] = qHTS RealTime-Glo MT Cell Viability Assay in HepG2 cells - 24 hour (AID 1224867); note: nearly all actives have a fitted effect of over 50% in size
How it was run: (§1)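 HepG2 cells were seeded at 600 cells/well together with NanoLuc luciferase and a cell-permeant prosubstrate, preincubated 5 h at 37 C/5% CO2, then pin-dosed with compounds in DMSO. Nonlytic luminescence from viable cells was read at each time point.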

[8] = qHTS RealTime-Glo MT Cell Viability Assay in HEK293 cells - 32 hour (AID 1224868); note: nearly all actives have a fitted effect of over 50% in size; note: potency is the fitted concentration of half-maximal effect; for activity change, negative = cytotoxic: top concentration of the series differs between compounds
How it was run: (§2)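 HEK293 cells were seeded at 600 cells/well together with NanoLuc luciferase and cell-permeant prosubstrate, preincubated 5 h at 37 C/5% CO2, then given compound in DMSO by pintool. Luminescence from viable-cell prosubstrate reduction was read repeatedly over 40 h.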

[9] = A CellTox Green Cytotoxicity Assay to monitor cytotoxicity in HEK293 cells - 0 hour (AID 1224869); note: nearly all actives have a fitted effect of over 50% in size; note: potency is the fitted concentration of half-maximal effect
How it was run: (§3)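 Cytotoxicity was tracked continuously in HEK293 cells by a DNA-binding dye excluded from viable cells. Compounds were transferred in DMSO 5 h after seeding; fluorescence was recorded at intervals up to 40 h.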

[10] = A CellTox Green Cytotoxicity Assay to monitor cytotoxicity in HEK293 cells - 40 hour (AID 1224871); note: nearly all actives have a fitted effect of over 45% in size; note: potency is the fitted concentration of half-maximal effect
How it was run: as §3

[11] = qHTS RealTime-Glo MT Cell Viability Assay in HEK293 cells - 16 hour (AID 1224872); note: nearly all actives have a fitted effect of over 50% in size; note: potency is the fitted concentration of half-maximal effect; for activity change, negative = cytotoxicity: top concentration of the series differs between compounds
How it was run: as §2

[12] = qHTS RealTime-Glo MT Cell Viability Assay in HepG2 cells - 8 hour (AID 1224873); note: nearly all actives have a fitted effect of over 55% in size
How it was run: (§4)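 HepG2 cells mixed with RealTime-Glo MT reagents (NanoLuc plus cell-permeant prosubstrate) were seeded at 600 cells/well, incubated 5 h at 37 C/5% CO2, then pinned with compounds in DMSO; nonlytic luminescence tracked viability during 40 h treatment.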

[13] = qHTS RealTime-Glo MT Cell Viability Assay in HEK293 cells - 40 hour (AID 1224874); conditions: RealTime-Glo luminescence; max response: hits give low values; note: nearly all actives have a fitted effect of over 50% in size; note: potency is the fitted concentration of half-maximal effect
How it was run: (§5)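 Nonlytic bioluminescent viability monitoring. HEK293 at 600 cells/well with reagent; 5 h settle; compound transfer by pintool; plates held at 37 C and read at set time points.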

[14] = A CellTox Green Cytotoxicity Assay to monitor cytotoxicity in HEK293 cells - 24 hour (AID 1224875); note: nearly all actives have a fitted effect of over 45% in size; note: potency is the fitted concentration of half-maximal effect
How it was run: as §3

[15] = A CellTox Green Cytotoxicity Assay to monitor cytotoxicity in HepG2 cells - 16 hour (AID 1224876); note: nearly all actives have a fitted effect of over 45% in size; note: potency is the fitted concentration of half-maximal effect
How it was run: (§6)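 Real-time, homogeneous cytotoxicity readout: dead-cell DNA staining by CellTox Green in HepG2 monolayers, fluorescence measured at timed intervals up to 40 h of continuous compound exposure.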

[16] = qHTS RealTime-Glo MT Cell Viability Assay in HepG2 cells - 32 hour (AID 1224877); note: nearly all actives have a fitted effect of over 55% in size
How it was run: as §1

[17] = A CellTox Green Cytotoxicity Assay to monitor cytotoxicity in HepG2 cells - 24 hour (AID 1224878); note: nearly all actives have a fitted effect of over 45% in size; note: potency is the fitted concentration of half-maximal effect
How it was run: as §6

[18] = A CellTox Green Cytotoxicity Assay to monitor cytotoxicity in HepG2 cells - 40 hour (AID 1224879); note: nearly all actives have a fitted effect of over 40% in size; note: potency is the fitted concentration of half-maximal effect
How it was run: as §6

[19] = qHTS RealTime-Glo MT Cell Viability Assay in HEK293 cells - 0 hour (AID 1224880); note: nearly all actives have a fitted effect of over 45% in size; note: potency is the fitted concentration of half-maximal effect; for activity change, negative = cytotoxicity: top concentration of the series differs between compounds
How it was run: as §5

[20] = qHTS RealTime-Glo MT Cell Viability Assay in HepG2 cells - 40 hour (AID 1224870); note: nearly all actives have a fitted effect of over 50% in size
How it was run: as §4
% is set by controls: 0 for no effect and ±100 for the full control effect.

C1CCCNCCC1
inactive: Potency [1] | Potency [2] | Potency [3] | Potency [4] | Potency [5] | activity change, positive = activation [6] -2.25% | Potency [7] | Potency [8] | Potency [9] | Potency [10] | Potency [11] | Potency [12] | max response [13] -5.84% | Potency [14] | Potency [15] | Potency [16] | Potency [17] | Potency [18] | Potency [19]

CCCCCC[C@@H](O)C/C=C\CCCCCCCC(=O)OC
inactive: Potency [1] | Potency [2] | Potency [3] | Potency [4] | Potency [5] | activity change, positive = activation [6] 3.83% | Potency [8] | Potency [9] | Potency [20] | Potency [10] | Potency [11] | Potency [12] | max response [13] 0.122% | Potency [14] | Potency [15] | Potency [16] | Potency [17] | Potency [18] | Potency [19]

O=C1[C@H]2CCCC[C@H]2C(=O)N1CCCCN1CCN(c2nsc3ccccc23)CC1
active: Potency [5] 26.6 µM
inactive: Potency [1] | Potency [2] | Potency [3] | Potency [4] | activity change, positive = activation [6] -38.9% [at 42.5 µM] | Potency [9] | Potency [20] | Potency [12] | Potency [14] | Potency [15] | Potency [16] | Potency [17] | Potency [18] | Potency [19]

Nc1cccc([N+](=O)[O-])c1
inactive: Potency [1] | Potency [2] | Potency [3] | Potency [4] | Potency [5] | activity change, positive = activation [6] -5.85% | Potency [7] | Potency [8] | Potency [9] | Potency [10] | Potency [11] | Potency [12] | max response [13] 1.66% | Potency [14] | Potency [15] | Potency [17] | Potency [18] | Potency [19]

O=C(O)c1ccc(S(=O)(=O)O)cc1C(=O)O
inactive: Potency [1] | Potency [2] | Potency [3] | Potency [4] | Potency [5] | activity change, positive = activation [6] -2.89% | Potency [7] | Potency [9] | Potency [20] | Potency [10] | Potency [14] | Potency [15] | Potency [16] | Potency [17] | Potency [18] | Potency [19]

CC(CSC(=O)c1ccccc1)C(=O)N1C[C@@H](Sc2ccccc2)C[C@H]1C(=O)O (stereo partly drawn)
inactive: activity change, negative = cytotoxicity [1] -3.08% [at 15.8 µM] | activation (H2AX phosphorylation) [2] 0.449% [at 31.6 µM] | activation [3] 0.628% [at 15.8 µM] | activity change, negative = cytotoxicity [4] 1.45% [at 31.6 µM] | activity, negative = inhibition [5] -0.558% [at 19 µM] | activity change, negative = cytotoxicity [7] 3.68% [at 15.8 µM] | activity change, negative = cytotoxic [8] -4.06% [at 15.8 µM] | cytotoxicity [9] -0.576% [at 15.8 µM] | activity change, negative = cytotoxic [20] 2.68% [at 15.8 µM] | cytotoxicity increase [10] 1.14% [at 15.8 µM] | activity change, negative = cytotoxicity [11] -4.93% [at 15.8 µM] | viability change, negative = cytotoxic [12] 1.39% [at 15.8 µM] | max response [13] -5.01% | activity change [14] 3.46% [at 15.8 µM, hits give high values] | cytotoxicity increase [15] -2.05% [at 15.8 µM] | activity change, negative = cytotoxic [16] 4.17% [at 15.8 µM] | cytotoxicity [17] -1.93% [at 15.8 µM] | cytotoxicity increase [18] -0.523% [at 15.8 µM] | activity change, negative = cytotoxicity [19] -6.47% [at 15.8 µM]

O=[N+]([O-])c1cccc(S(=O)(=O)O)c1
inactive: Potency [1] | Potency [2] | Potency [3] | activity change, positive = activation [6] -46% | Potency [7] | Potency [20] | Potency [12] | Potency [14] | Potency [15] | Potency [17] | Potency [18] | Potency [19]
active: Potency [4] 45.7 µM | Potency [5] 27.7 µM | Potency [8] 22.2 µM | Potency [13] 17.6 µM

C=C(C)C(=O)OCC
inactive: Potency [1] | Potency [2] | Potency [3] | Potency [4] | Potency [5] | activity change, positive = activation [6] 5.74% | Potency [7] | Potency [8] | Potency [9] | Potency [20] | Potency [10] | Potency [11] | max response [13] 2.67% | Potency [14] | Potency [15] | Potency [16] | Potency [17] | Potency [18] | Potency [19]

O=[N+]([O-])c1ccc(NCCO)c(OCCO)c1
inactive: Potency [1] | Potency [2] | Potency [3] | Potency [4] | Potency [5] | activity change, positive = activation [6] -14.5% | Potency [8] | Potency [20] | Potency [10] | Potency [11] | Potency [12] | max response [13] -13.3% | Potency [14] | Potency [15] | Potency [16] | Potency [17] | Potency [18] | Potency [19]

CCCCCCOC(=O)NC(=N)c1ccc(NCc2nc3cc(C(=O)N(CCC(=O)OCC)c4ccccn4)ccc3n2C)cc1
active: Potency [1] 23.9 µM | Potency [5] 13.3 µM | Potency [8] 10.7 µM | Potency [11] 9.52 µM | Potency [13] 10.7 µM | Potency [17] 23.9 µM | Potency [18] 23.9 µM
inactive: Potency [2] | Potency [3] | Potency [4] | activity change, positive = activation [6] -64.4% [at 42.5 µM] | Potency [9] | Potency [20] | Potency [10] | Potency [14] | Potency [15]

OC[C@H]1O[C@@H](OCCc2ccc(O)cc2)[C@H](O)[C@@H](O)[C@@H]1O
inactive: Potency [1] | Potency [2] | Potency [3] | Potency [4] | Potency [5] | activity change, positive = activation [6] 4.76% [at 42.5 µM] | Potency [7] | Potency [8] | Potency [9] | Potency [20] | Potency [10] | Potency [11] | Potency [12] | max response [13] 7.46% | Potency [14] | Potency [16] | Potency [17] | Potency [18] | Potency [19]

O=C(Nc1ccc(S(=O)(=O)N2CCOCC2)cc1)c1cc(Cl)ccc1NS(=O)(=O)c1ccc(Cl)s1
active: Potency [9] 19 µM | Potency [10] 21.3 µM | Potency [14] 23.9 µM | Potency [15] 26.8 µM | Potency [19] 10.7 µM
inactive: Potency [1] | Potency [2] | Potency [3] | Potency [4] | Potency [5] | activity change, positive = activation [6] -2.07% [at 42.5 µM] | Potency [8] | Potency [20] | Potency [11] | max response [13] -14.7%

Cc1c(N)cccc1[N+](=O)[O-]
inactive: Potency [1] | Potency [2] | Potency [3] | Potency [4] | Potency [5] | Potency [7] | Potency [8] | Potency [9] | Potency [10] | Potency [11] | max response [13] -13.1% | Potency [14] | Potency [16] | Potency [17] | Potency [18] | Potency [19]

Nc1ccc([N+](=O)[O-])c(C(F)(F)F)c1
inactive: Potency [1] | Potency [2] | Potency [3] | Potency [4] | Potency [5] | Potency [7] | Potency [8] | Potency [9] | Potency [10] | Potency [11] | Potency [12] | max response [13] -6.2% | Potency [14] | Potency [15] | Potency [16] | Potency [17] | Potency [18] | Potency [19]
